According to a collection of fitness landscapes (doi:10.1038/s41467-024-54723-y):
The full ranking holds about 18,000 sequences; the median of “TetR repression strength (sort-seq, GFP reporter)” is about 0.23, and the highest 2% start at about 0.68. Many of the other results were omitted from the sample, so the highest values are more common in it than they were.

These sequences were tested against TetR (class B, Tn10) (UniProt P04483) (assay: TetR repression strength (sort-seq, GFP reporter) (relative to tetO2 = 1); higher = stronger repression). Conditions: E. coli.
Procedure, shortened: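 E. coli SIG10-MAX carried a low-copy plasmid library with eight randomized operator positions between a constitutive promoter and sfGFP, with TetR constitutively expressed. Cells grew 5 h at 37 °C in LB with 50 µg/mL chloramphenicol, then 10^6 cells were FACS-sorted into 13 fluorescence bins, each Illumina-sequenced. Repression strength is the top bin index plus one minus the read-weighted mean bin, divided by the wild-type operator value. Three independent transformations; variants with ≥30 reads in all replicates and CV ≤0.5 were averaged.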

Sequence of TetR (class B, Tn10) (P04483 whole entry): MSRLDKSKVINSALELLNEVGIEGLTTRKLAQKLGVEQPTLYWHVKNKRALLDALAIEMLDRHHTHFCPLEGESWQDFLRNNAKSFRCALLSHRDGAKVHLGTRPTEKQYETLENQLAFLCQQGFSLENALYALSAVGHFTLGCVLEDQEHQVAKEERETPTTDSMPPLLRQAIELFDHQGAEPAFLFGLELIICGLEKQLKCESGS

Going from TCCCCTCTAGTAGGTGAGA to TCCCTTAGAGTGAGGGAGA, the TetR repression strength falls from 0.12 to 0.0732.

First: TCCCAACAAGTCGCAGAGA
Second: TCCCCAGAAGTGATTGAGA
The TetR repression strength of the first is lower: 0.281 for the first, 1.1 for the second.

First: TCCCTAGCAGTGATCGAGA
Second: TCCCGAGCAGTGATGGAGA
The TetR repression strength of the first is higher: 0.659 for the first, 0.371 for the second.

First: TCCCCAGCAGTGATTGAGA
Second: TCCCAGGAAGTGATTGAGA
The TetR repression strength of the first is higher: 1.1 for the first, 0.266 for the second.

First: TCCCCATAAGTGATTGAGA
Second: TCCCAAGCAGTGACAGAGA
The TetR repression strength of the first is lower: 0.42 for the first, 0.432 for the second.

Compared with TCCCGAGCAGTGGCAGAGA, TCCCCAGCAGTGCTTGAGA is higher in TetR repression strength: 0.286 for the first, 0.311 for the second.

Going from TCCCGAGCAGTGATCGAGA to TCCCCAGCAGTGAGTGAGA, the TetR repression strength falls from 0.708 to 0.167.

First: TCCCGAGCAGTGACAGAGA
Second: TCCCTACTAGTTACAGAGA
The TetR repression strength of the first is higher: 0.736 for the first, 0.0592 for the second.

Compared with TCCCGATTAGTCTTTGAGA, TCCCCAGGAGTCCGGGAGA is higher in TetR repression strength: 0.0932 for the first, 0.332 for the second.

First: TCCCACAAAGTCAGTGAGA
Second: TCCCTGATAGTCTTGGAGA
The TetR repression strength of the first is lower: 0.0709 for the first, 0.231 for the second.

Compared with TCCCTCGAAGTGGGGGAGA, TCCCGTCGAGTAAGTGAGA is higher in TetR repression strength: 0.0994 for the first, 0.219 for the second.

Compared with TCCCGAGTAGTGGAGGAGA, TCCCTTGGAGTAACAGAGA is lower in TetR repression strength: 0.155 for the first, 0 for the second.

Going from TCCCGAGGAGTGCCAGAGA to TCCCGAACAGTGTGTGAGA, the TetR repression strength falls from 0.547 to 0.161.

Going from TCCCGAGCAGTGAAAGAGA to TCCCGAGAAGTGAAAGAGA, the TetR repression strength falls from 0.755 to 0.0859.

First: TCCCGAACAGTGGGTGAGA
Second: TCCCGGGCAGTGATAGAGA
The TetR repression strength of the first is higher: 0.949 for the first, 0.571 for the second.

Going from TCCCGAGCAGTGATAGAGA to TCCCGAACAGTGGGGGAGA, the TetR repression strength falls from 0.75 to 0.367.

Going from TCCCGAGAAGTGCCAGAGA to TCCCGAGCAGTGCTAGAGA, the TetR repression strength rises from 0.312 to 0.661.

Going from TCCCAAGCAGTGAAAGAGA to TCCCGAGCAGTGCCAGAGA, the TetR repression strength rises from 0.367 to 0.684.

First: TCCCACAAAGTGGCGGAGA
Second: TCCCGTAAAGTTCCGGAGA
The TetR repression strength of the first is lower: 0.306 for the first, 0.38 for the second.

First: TCCCAAGGAGTAGGAGAGA
Second: TCCCACGAAGTAATAGAGA
The TetR repression strength of the first is lower: 0.119 for the first, 0.379 for the second.

First: TCCCGATAAGTTTACGAGA
Second: TCCCGAACAGTAACGGAGA
The TetR repression strength of the first is lower: 0.495 for the first, 0.571 for the second.

First: TCCCATTGAGTGCTTGAGA
Second: TCCCGAGCAGTGATTGAGA
The TetR repression strength of the first is lower: 0.36 for the first, 0.701 for the second.

Going from TCCCGAGCAGTGAGAGAGA to TCCCGAGCAGTGTGTGAGA, the TetR repression strength falls from 0.689 to 0.222.

Going from TCCCGTCGAGTGAACGAGA to TCCCGTCGAGTGAGAGAGA, the TetR repression strength rises from 0.242 to 0.396.

First: TCCCGAGCAGTAACTGAGA
Second: TCCCGAGCAGTAACAGAGA
The TetR repression strength of the first is lower: 0.149 for the first, 0.752 for the second.

First: TCCCGAGCAGTGAGTGAGA
Second: TCCCGAGCAGTGTGAGAGA
The TetR repression strength of the first is higher: 0.507 for the first, 0.175 for the second.

Going from TCCCGTCGAGTGAAAGAGA to TCCCGTGCAGTAACAGAGA, the TetR repression strength falls from 0.69 to 0.

First: TCCCGTGCAGTGATTGAGA
Second: TCCCGTGAAGTACGCGAGA
The TetR repression strength of the first is lower: 0.165 for the first, 0.217 for the second.

First: TCCCCCGTAGTGGGAGAGA
Second: TCCCTTTAAGTGCTGGAGA
The TetR repression strength of the first is higher: 0.312 for the first, 0.3 for the second.

Compared with TCCCACGGAGTGTGGGAGA, TCCCCAAGAGTTATAGAGA is higher in TetR repression strength: 0.15 for the first, 0.281 for the second.

Going from TCCCTTACAGTGCGTGAGA to TCCCGAGCAGTTAGAGAGA, the TetR repression strength rises from 0.183 to 0.202.

First: TCCCGAGGAGTTATAGAGA
Second: TCCCGTGAAGTGGGCGAGA
The TetR repression strength of the first is higher: 0.326 for the first, 0.0935 for the second.

Compared with TCCCGCGAAGTGAGCGAGA, TCCCGTGAAGTGAGCGAGA is higher in TetR repression strength: 0.248 for the first, 0.888 for the second.

Compared with TCCCGAGCAGTTATAGAGA, TCCCTGTTAGTTGTAGAGA is lower in TetR repression strength: 0.686 for the first, 0.271 for the second.

Going from TCCCGGTTAGTCTTGGAGA to TCCCCTTGAGTTTGTGAGA, the TetR repression strength rises from 0.317 to 0.323.

Compared with TCCCTAACAGTCCACGAGA, TCCCTGAAAGTCTGCGAGA is lower in TetR repression strength: 0.205 for the first, 0.134 for the second.

Going from TCCCTGAAAGTCTACGAGA to TCCCTGAAAGTATACGAGA, the TetR repression strength falls from 0.815 to 0.205.

Going from TCCCTTAAAGTCTAAGAGA to TCCCTTACAGTCCACGAGA, the TetR repression strength rises from 0.539 to 0.808.

Going from TCCCTAAAAGTCTACGAGA to TCCCTTAAAGTCTACGAGA, the TetR repression strength rises from 0.16 to 0.771.

Compared with TCCCTTACAGTCTACGAGA, TCCCTGGCAGTTTGCGAGA is higher in TetR repression strength: 0.405 for the first, 0.65 for the second.

Going from TCCCGGGGAGTGCAGGAGA to TCCCGAATAGTGAGGGAGA, the TetR repression strength falls from 0.176 to 0.127.

Going from TCCCGCCGAGTCGTCGAGA to TCCCGCCGAGTCGAGGAGA, the TetR repression strength falls from 1.24 to 0.36.

First: TCCCGGACAGTCGTCGAGA
Second: TCCCGGACAGTCGACGAGA
The TetR repression strength of the first is higher: 0.892 for the first, 0.0556 for the second.

First: TCCCGCCGAGTAGTCGAGA
Second: TCCCGGACAGTCATCGAGA
The TetR repression strength of the first is lower: 0.18 for the first, 0.216 for the second.

Going from TCCCTTGCAGTCAATGAGA to TCCCAGGGAGTACTCGAGA, the TetR repression strength rises from 0.251 to 0.275.

Going from TCCCGGGGAGTGACTGAGA to TCCCTTCTAGTCCGTGAGA, the TetR repression strength rises from 0.143 to 0.468.

Compared with TCCCGATGAGTCAGGGAGA, TCCCTGTAAGTCAGCGAGA is higher in TetR repression strength: 0.174 for the first, 0.494 for the second.

First: TCCCAGGCAGTGTGTGAGA
Second: TCCCACACAGTATGTGAGA
The TetR repression strength of the first is higher: 0.207 for the first, 0.13 for the second.

Compared with TCCCTCATAGTATGTGAGA, TCCCACATAGTATGTGAGA is higher in TetR repression strength: 0.257 for the first, 1.23 for the second.

Compared with TCCCACAGAGTATGTGAGA, TCCCGCAGAGTATGTGAGA is lower in TetR repression strength: 1.24 for the first, 0.171 for the second.

Going from TCCCACATAGTAAGTGAGA to TCCCGCATAGTTATTGAGA, the TetR repression strength falls from 0.207 to 0.197.

Going from TCCCGAACAGTGGGAGAGA to TCCCAGTTAGTTCGGGAGA, the TetR repression strength falls from 0.231 to 0.0688.

First: TCCCCATTAGTCGCGGAGA
Second: TCCCATTGAGTTCGAGAGA
The TetR repression strength of the first is lower: 0.241 for the first, 0.29 for the second.

Compared with TCCCGGGGAGTTCGGGAGA, TCCCATTTAGTTCGGGAGA is higher in TetR repression strength: 0.307 for the first, 1.09 for the second.

Compared with TCCCATTTAGTCGGAGAGA, TCCCATTTAGTCGCGGAGA is higher in TetR repression strength: 0.231 for the first, 0.755 for the second.

First: TCCCGGGTAGTTCGAGAGA
Second: TCCCATTGAGTTCGGGAGA
The TetR repression strength of the first is lower: 0.289 for the first, 0.851 for the second.

Going from TCCCATGGAGTTCGGGAGA to TCCCGGGTAGTTCGGGAGA, the TetR repression strength rises from 0.228 to 0.723.

Going from TCCCCTTTAGTTCGGGAGA to TCCCATACAGTCGTAGAGA, the TetR repression strength falls from 0.339 to 0.0752.

Compared with TCCCTCAGAGTGCTGGAGA, TCCCGGCAAGTTAGTGAGA is lower in TetR repression strength: 0.475 for the first, 0.0764 for the second.

First: TCCCGTCAAGTGCATGAGA
Second: TCCCTATCAGTAGGCGAGA
The TetR repression strength of the first is lower: 0.315 for the first, 0.414 for the second.

First: TCCCTAACAGTTACAGAGA
Second: TCCCTATAAGTTATTGAGA
The TetR repression strength of the first is lower: 0.203 for the first, 0.433 for the second.

First: TCCCTTTCAGTTACAGAGA
Second: TCCCTATCAGTTACAGAGA
The TetR repression strength of the first is lower: 0.363 for the first, 0.707 for the second.

Compared with TCCCCTTCAGTTACTGAGA, TCCCTAGAAGTTACTGAGA is lower in TetR repression strength: 0.28 for the first, 0.18 for the second.

Compared with TCCCTGTCAGTTACTGAGA, TCCCTAACAGTTACTGAGA is lower in TetR repression strength: 0.327 for the first, 0.297 for the second.

First: TCCCTATCAGTTACTGAGA
Second: TCCCTCTCAGTTACTGAGA
The TetR repression strength of the first is lower: 0.698 for the first, 0.703 for the second.

First: TCCCTATCAGTTACGGAGA
Second: TCCCTATAAGTTACTGAGA
The TetR repression strength of the first is lower: 0.484 for the first, 0.711 for the second.
